In all, about 3,300 compounds went through this assay and about 100 (3%) were called active. Only a sample is shown. Values without a mark were called inactive. No stated cut-off is given here; in the data, active means inhibition above about 9.5%; inactive means the rest.
Target: 1-phosphatidylinositol 4,5-bisphosphate phosphodiesterase gamma-1 (Homo sapiens) (UniProt P19174)
Assay: human PLCG1 activity blockade – biochemical, fluorescence, counter-screen for PLC-beta3 inhibitor project (AID 743258)
Details: purified PLC-gamma1, fluorogenic substrate, at 12.3 µM, stronger effect = higher value

Chain of 1-phosphatidylinositol 4,5-bisphosphate phosphodiesterase gamma-1 (Homo sapiens) (P19174 whole entry, looked up): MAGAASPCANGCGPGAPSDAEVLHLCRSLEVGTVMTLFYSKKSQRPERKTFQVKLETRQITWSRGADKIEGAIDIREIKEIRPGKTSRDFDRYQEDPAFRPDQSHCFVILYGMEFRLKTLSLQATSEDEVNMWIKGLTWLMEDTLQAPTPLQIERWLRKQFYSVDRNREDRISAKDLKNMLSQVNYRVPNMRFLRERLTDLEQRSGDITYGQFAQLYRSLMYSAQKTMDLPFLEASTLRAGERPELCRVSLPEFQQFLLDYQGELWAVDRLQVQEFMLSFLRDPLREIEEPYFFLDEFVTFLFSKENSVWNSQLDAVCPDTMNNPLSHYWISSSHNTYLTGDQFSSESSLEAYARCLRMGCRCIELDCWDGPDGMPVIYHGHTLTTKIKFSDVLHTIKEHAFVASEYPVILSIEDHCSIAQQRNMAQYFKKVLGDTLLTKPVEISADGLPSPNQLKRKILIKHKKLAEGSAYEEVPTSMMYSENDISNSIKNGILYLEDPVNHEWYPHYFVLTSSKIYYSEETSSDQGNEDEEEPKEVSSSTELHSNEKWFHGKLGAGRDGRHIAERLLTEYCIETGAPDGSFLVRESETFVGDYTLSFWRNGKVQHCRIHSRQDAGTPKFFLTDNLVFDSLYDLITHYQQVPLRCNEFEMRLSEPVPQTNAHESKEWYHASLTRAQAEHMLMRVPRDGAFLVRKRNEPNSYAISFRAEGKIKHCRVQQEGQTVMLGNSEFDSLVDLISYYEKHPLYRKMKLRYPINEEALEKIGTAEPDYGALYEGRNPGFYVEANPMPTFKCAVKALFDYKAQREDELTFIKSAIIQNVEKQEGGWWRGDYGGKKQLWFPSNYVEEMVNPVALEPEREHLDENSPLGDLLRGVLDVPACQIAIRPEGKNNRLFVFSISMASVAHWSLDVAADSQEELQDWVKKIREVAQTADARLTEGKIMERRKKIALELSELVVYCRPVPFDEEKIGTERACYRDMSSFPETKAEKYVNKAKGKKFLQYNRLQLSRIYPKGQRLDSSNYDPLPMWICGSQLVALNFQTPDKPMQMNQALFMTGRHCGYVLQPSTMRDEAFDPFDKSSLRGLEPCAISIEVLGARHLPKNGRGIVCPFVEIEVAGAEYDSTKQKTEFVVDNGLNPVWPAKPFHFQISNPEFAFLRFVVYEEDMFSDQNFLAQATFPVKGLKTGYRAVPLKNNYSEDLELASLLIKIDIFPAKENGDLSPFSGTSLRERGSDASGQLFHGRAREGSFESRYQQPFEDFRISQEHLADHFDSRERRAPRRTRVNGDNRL

First: CCCCNc1ccc(C(=O)Nc2cccc(C)n2)cc1[N+](=O)[O-]
Second: CC(C)(C)c1ccc(C(=O)Nc2cc(Cl)c(Br)cc2C(=O)O)cc1
The inhibition of the first is higher: -2.76% for the first, -7.48% for the second.

First: Nc1nnc(SCC(=O)OCc2ccc(Cl)c(Cl)c2)s1
Second: Cc1cc(NC(=O)COn2nnc3ccccc32)no1
The inhibition of the first is lower: -3.53% for the first, -0.28% for the second.

First: CCCCn1c(SCC(=O)N2CCCC2=O)nc2cc(S(N)(=O)=O)ccc21
Second: Cc1cccc(C(=O)NCCCN2CCCC2=O)c1
The inhibition of the first is higher: -2.51% for the first, -4.45% for the second.

Compared with `COc1ccccc1CCNC(=O)CN1C(=O)NC2(CCCC2)C1=O`, `COc1ccccc1C(=O)N1C(CC(=O)Nc2ccccc2C)C(=O)NC2CCCCC21` (stereo not given) is lower in inhibition: 5.92% for the first, -4.18% for the second.

First: Cc1cc(C)c(NC(=O)CN2CCOCCOCCOCCOCC2)c(C)c1
Second: Cc1ccc(C(=O)N2CCN(C(=O)N3CCOCC3)CC2)cc1
The inhibition of the first is higher: -2.06% for the first, -6.45% for the second.

First: O=c1c([N+](=O)[O-])cc(C(F)(F)F)cn1Cc1cccc(Cl)c1
Second: O=C(COc1ccc(Cl)cc1)N1CCN(c2cccc(C(F)(F)F)c2)CC1
The inhibition of the first is higher: 8.36% for the first, -4.75% for the second.

Going from `O=C(CSc1ncn[nH]1)N/N=C/c1ccc(F)cc1` to `Cc1ccc(/C=N/NC(=O)CSc2nc3ccccc3o2)cc1`, the inhibition falls from 0.56% to -5.43%.

First: CCOC(=O)[C@]12CCCC=C1N(CCCOC)C(=O)[C@@H]2CC(=O)N1CCOCC1
Second: C[C@]12c3[nH]c4ccc(Cl)cc4c3CCN1C(=O)[C@@H](CC(=O)NCCCn1ccnc1)C[C@@H]2C(=O)N1CCOCC1
The inhibition of the first is higher: -3.38% for the first, -7.65% for the second.

Compared with `Cc1nc(Nc2ccccc2C)c2cnn(C)c2n1`, `CCc1c(Nc2ccccc2C)nc(N)[nH]c1=O` is higher in inhibition: -6.74% for the first, 0.72% for the second.

Compared with `COc1ccc(C(N)c2csc(NC(=O)Nc3cccc(C(F)(F)F)c3)n2)cc1` (stereo not given), `CNC(=O)c1ccc(NC(=O)c2cccc(C(F)(F)F)c2)cc1` is lower in inhibition: -0.69% for the first, -6.45% for the second.

Going from `COc1ccc(/C(C)=N/N2CCOCC2)c(O)c1` to `COc1ccccc1C(=O)Nc1cccc(C(=O)N2CCOCC2)c1`, the inhibition rises from -16.2% to -6.49%.

First: CC(C)n1c(CN2CCN(Cc3ccccc3)CC2)nc2ccccc21
Second: Cc1ccc(S(=O)(=O)Cn2nnnc2CN2CCN(Cc3ccc4c(c3)OCO4)CC2)cc1
The inhibition of the first is lower: -8.55% for the first, 0.94% for the second.

Compared with `CC(=O)C12CC(C)=C(C)CC1CC1C3CCC4=CC(=O)CCC4(C)C3CCC12C` (stereo not given), `CC1(C)CC(=O)C=C(NC2CC(C)(C)NC(C)(C)C2)C1` is higher in inhibition: -1.14% for the first, -0.48% for the second.

Going from `O=C(NC12CC3CC(CC(C3)C1)C2)N1CCCC(CO)C1` (stereo not given) to `CC(C)C(NC(=O)C1CCC(C(C)(C)C)CC1)C(=O)NCCCN1CCCCC1` (stereo not given), the inhibition rises from -3.42% to 8.08%.

Compared with `C=CCn1c(SCn2nnc3ccccc3c2=O)nnc1-c1ccc(Cl)cc1`, `O=c1c2ccccc2c(-c2ccccc2)nn1Cc1ccccc1` is lower in inhibition: -4% for the first, -4.2% for the second.

First: CCOC(=O)C1CCN(C(=O)c2ccccc2N(C)S(=O)(=O)c2ccccc2)CC1
Second: CCOC(=O)N1CCC(c2cc(=O)n(-c3ccccc3)[nH]2)CC1
The inhibition of the first is lower: -3.46% for the first, 2.8% for the second.

Going from `CCC[C@H]1CCCC/C=C\CCCC(=O)OCCN1C(=O)OC(C)(C)C` to `CN(CC(=O)NC1CCCCC1)S(=O)(=O)c1ccc(Br)s1`, the inhibition falls from 1.42% to -5.25%.

Compared with `Cc1cccc([C@@H]2[C@@H]3C(=O)N(Cc4ccccc4)C(=O)[C@@H]3[C@]3(Cc4ccc(Cl)cc4)C(=O)N(c4cccc(Cl)c4)C(=O)N23)c1`, `O=C1N[C@@H](c2ccccc2)COC(=O)[C@H](Cc2ccc(F)cc2)C/C=C\C[C@@H]1CC(=O)N(CCO)Cc1ccccc1` is lower in inhibition: 3.36% for the first, -2.05% for the second.

First: Cc1c(C(=O)c2cccc([N+](=O)[O-])c2)c2ccccn2c1CCC#N
Second: Cc1ccc(-c2cn(S(=O)(=O)c3cccc([N+](=O)[O-])c3)nc2N)cc1
The inhibition of the first is higher: -0.24% for the first, -5.96% for the second.

Compared with `O=C(Nc1ccc(Br)cc1)C1CCC(=O)N1Cc1ccccc1Cl` (stereo not given), `CC(C)Oc1ccc(CC(=O)NNC(=S)Nc2ccc(Br)cc2)cc1` is lower in inhibition: -0.49% for the first, -9.3% for the second.

Going from `CCN(CC)Cc1csc2ccc(Br)cc12` to `OC(CNCC1CCCO1)Cn1c2ccc(Br)cc2c2cc(Br)ccc21` (stereo not given), the inhibition falls from -2.99% to -8.03%.

Going from `Cc1nc2ccccc2nc1CC(O)(c1ccccc1)c1ccccc1` to `Cc1ccccc1C(=O)Nc1ccccc1Sc1ccccc1`, the inhibition falls from 1.82% to -2.19%.

First: C/C(CC(C)C)=N\Oc1nc(C)cc(C)n1
Second: COc1cc(OC)nc(S(C)(=O)=O)n1
The inhibition of the first is lower: -8.49% for the first, 1.91% for the second.

First: O=C(c1ccc2c(c1)OCO2)N1CCNc2ccccc2C1
Second: Cc1cccc(NC(=O)c2ccc3c(=O)n(CC4CCCO4)c(=S)[nH]c3c2)c1 (stereo not given)
The inhibition of the first is lower: -5.39% for the first, -0.76% for the second.

Going from `Cc1ccc(NC(=S)N(Cc2ccco2)C(C)c2cccs2)cc1` (stereo not given) to `COCCNC(=O)C(c1ccc(O)cc1)N(C(=O)CCC(=O)Nc1nccs1)c1ccc(C)cc1` (stereo not given), the inhibition rises from -3.86% to 0.09%.

First: O=C1c2ccccc2S(=O)(=O)N1CC(O)Cn1c2ccccc2c2ccccc21 (stereo not given)
Second: O=C(C(c1ccccc1)c1ccccc1)N1CCN(CC(O)COc2ccccc2)CC1 (stereo not given)
The inhibition of the first is higher: 2.37% for the first, 0.93% for the second.

First: O=C(/C=C/c1c(F)cccc1Cl)Nc1nn[nH]n1
Second: O=S(=O)(Nc1ccc(Oc2ncccn2)c(Cl)c1)c1ccc(F)cc1
The inhibition of the first is lower: -8.5% for the first, -6.2% for the second.

Compared with `CCOc1ccccc1NC(=O)c1cccnc1`, `CC1Oc2ccccc2N(Cc2cccnc2)C1=O` (stereo not given) is higher in inhibition: -8.44% for the first, -5.05% for the second.

Compared with `COc1ccc([N+](=O)[O-])cc1N(CC(O)Cn1nnc2ccccc21)S(=O)(=O)c1ccc(C)cc1` (stereo not given), `CC(=O)C1=C(O)C(=O)N(c2cccnc2)C1c1ccc([N+](=O)[O-])cc1` (stereo not given) is lower in inhibition: -0.66% for the first, -4.99% for the second.

First: COc1cc(NC(=O)COC(=O)c2ccc([N+](=O)[O-])s2)cc(OC)c1OC
Second: COC(=O)CN1C(=O)C(O)=C(C(C)=O)C1c1ccc([N+](=O)[O-])cc1 (stereo not given)
The inhibition of the first is lower: -0.3% for the first, -0.28% for the second.

First: O=C(CSc1nnc(-c2ccncc2)n1C1CCCCC1)Nc1ccccc1
Second: Cc1ccc(S(=O)(=O)N2CCCCC2)cc1NC(=O)CCNC(=O)c1ccccc1
The inhibition of the first is lower: -6.62% for the first, -4.84% for the second.

Compared with `COC(=O)NC1(C(F)(F)F)NC(=O)N(C2CCCCC2)C1=O` (stereo not given), `CCc1ccc(-c2nc(SCC(=O)NC3CCCC3)n[nH]2)cc1` is lower in inhibition: -2.81% for the first, -6.5% for the second.

Compared with `CN(C)S(=O)(=O)c1cccc(NC(=O)COC(=O)C2(c3ccccc3F)CCCC2)c1`, `CN(C)/C=C(/C(=O)c1ccc(Cl)cc1)S(=O)(=O)c1ccccc1` is lower in inhibition: -1.97% for the first, -4.31% for the second.

Going from `O=C(O)c1ccc(Cn2c(=S)[nH]c3cc(Cl)ccc3c2=O)cc1` to `NC1=NN(c2cccc(C(=O)O)c2)C(=O)C1`, the inhibition rises from -7.72% to -3.09%.

Compared with `C[C@H](C(=O)N(C)c1ccccc1)[C@@H](O)c1ccc2ccccc2c1`, `CN(C(=O)c1ccc(NC(=O)Cc2cccc(NC(=O)C3CCN(C(=O)c4ccccc4)CC3)c2)cc1)C1CC1` is higher in inhibition: -5.46% for the first, -5.36% for the second.

Going from `CCOc1ccc(NC(=O)[C@H](C)NC(=O)C2CC(=O)N(c3ccc(OC)cc3)C2)cc1` (stereo not given in full) to `Cc1ccc(N2CC(C(=O)NCCS(=O)(=O)N3CCN(c4ccccc4)CC3)CC2=O)cc1` (stereo not given), the inhibition rises from -8.84% to -3.74%.

First: CC1(C)CC(=O)C=C(NCCN2CCNCC2)C1
Second: Cc1ccc(-n2ncc3c2CC(C)(C)CC3NC(=O)CCc2cnn(C)c2)cc1 (stereo not given)
The inhibition of the first is lower: -10.6% for the first, -2.59% for the second.

First: CC(=O)c1c(C)[nH]c(C(=O)OCC(=O)Nc2cc(S(=O)(=O)N3CCCCC3)ccc2C)c1C
Second: Cc1ccc(C)c(N2CCN(S(=O)(=O)c3c(C)[nH]c(C)c3C(=O)N3CCCC3)CC2)c1
The inhibition of the first is higher: -5.44% for the first, -8.57% for the second.

First: O=C(CCNS(=O)(=O)c1ccc(Br)cc1)NCC1CCCO1 (stereo not given)
Second: CC1CCN(S(=O)(=O)c2ccc(S(=O)(=O)NCc3ccco3)cc2)CC1
The inhibition of the first is lower: -3.55% for the first, 0.59% for the second.

Going from `CCOC(=O)Nc1ccc(NC(=O)OCC)cc1` to `CCOc1ccc(CCNC(=O)COC(=O)CCS(=O)(=O)c2ccc(C)cc2)cc1OCC`, the inhibition falls from 5.66% to 1.09%.

Compared with `CCn1c(/C=C/Nc2ccccc2)[n+](CC)c2ccc(C(=O)OCC(F)(F)F)cc21`, `CCCCc1nc2ccccc2c(NC(=O)CN2CCN(C)CC2)c1CCC` is higher in inhibition: -14.3% for the first, -4.07% for the second.

Going from `COCCCN(C(=S)Nc1c(C)cc(C)cc1C)C(C)c1ccncc1` (stereo not given) to `Cc1ccc(C(=O)Nc2ccc(C)c(S(=O)(=O)N(C)C)c2)s1`, the inhibition rises from -0.82% to -0.35%.

First: NC1=CC(=O)C(=O)c2cccnc21
Second: CCOc1cccc(-c2nnc3sc(COc4ccc(OC)cc4)nn23)c1
The inhibition of the first is higher: 0.29% for the first, -4.31% for the second.

`O=C(NCc1ccc(F)cc1F)[C@@H]1CCCN1C(=O)[C@@H]1CCCN1C(=O)c1cccc(Cl)c1` gave an inhibition of -4.84%.

For `C=CC1=C(C(=O)O)N2C(=O)[C@@H](NC(=O)/C(=N\OCC(=O)O)c3csc(N)n3)[C@H]2SC1`, the inhibition was 88.6% (active).
For `O=C1CS(=O)CN1c1ccc(Oc2ccccc2)cc1` (stereo not given), the inhibition was 24.1% (active).
With `O=c1ccc2c(-c3ccccc3S(=O)(=O)O)c3ccc(O)c(O)c3oc-2c1O` the inhibition was 26.6% (active).

From PubChem BioAssay AID743258 (The Scripps Research Institute Molecular Screening Center, 2014)
